# Laboratory results reported in PubChem BioAssay AID652048 (National Center for Advancing Translational Sciences (NCATS), 2013).
# Screen size: about 410,000 compounds; about 2,400 (0.59%) were called active. The sample holds actives, similar compounds and a random draw of the others, so the mix is not that of the screen. Cut-off read from the data, not from the text of the source: active = max activation above about 30%; inactive = the rest.
# Target: D(3) dopamine receptor (Homo sapiens) (UniProt P35462)
# Sequence (P35462 whole entry, looked up): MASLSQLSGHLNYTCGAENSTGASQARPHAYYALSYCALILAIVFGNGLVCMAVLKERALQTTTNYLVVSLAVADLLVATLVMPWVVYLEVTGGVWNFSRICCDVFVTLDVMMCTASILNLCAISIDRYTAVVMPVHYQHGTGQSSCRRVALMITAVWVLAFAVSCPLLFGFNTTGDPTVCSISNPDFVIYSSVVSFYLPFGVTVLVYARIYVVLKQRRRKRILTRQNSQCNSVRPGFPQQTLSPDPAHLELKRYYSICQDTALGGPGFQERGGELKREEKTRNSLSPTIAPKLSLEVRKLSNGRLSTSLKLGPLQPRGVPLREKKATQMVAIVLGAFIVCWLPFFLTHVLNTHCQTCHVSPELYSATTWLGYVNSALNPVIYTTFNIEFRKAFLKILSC
# Assay: qHTS of D3 Dopamine Receptor Agonist: qHTS; note: 0% is about no effect
# Settings: D3R DiscoveRx beta-arrestin cells, luminescence, 90 min; active compounds read high
# Summary of the method: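 Cells at 1500/well, incubated overnight, then treated with pinned compounds (dopamine as control) for 90 min at 37 degrees C. DiscoveRx reagent added for 30 - 60 minutes at room temperature; luminescence read.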
row,Structure (SMILES),max activation
1,CCCCSc1ncnc2c1sc1nc(N3CCOCC3)c3c(c12)CCCC3,-9.06% (inactive)
2,CC(C)(C)C1C/C(=C/c2ccco2)C(=O)/C(=C/c2ccco2)C1 (centres undefined),-7.15% (inactive)
3,CO[C@]1(NC(=O)CSC(F)F)C(=O)N2C(C(=O)O)=C(CSc3nnnn3CCO)CO[C@H]21,4.38% (inactive)
4,c1ccc(-c2cnc(CN3CCN(c4ccccc4)CC3)o2)cc1,47.7% (active)
5,COc1ccc(N2CCN(C(=O)CCSCc3ccccc3F)CC2)cc1,1.03% (inactive)
6,CN[C@@H]1[C@@H](O)[C@@H](O[C@@H]2[C@H](O)[C@H](O[C@H]3OC(CN)=CC[C@H]3N)[C@@H](N)C[C@H]2N)OCC1(C)O (some centres undefined),-3.05% (inactive)
7,CCc1ccc(-n2c(=S)sc3c(=O)n(-c4ccccc4OC)c(=S)[nH]c32)cc1,0.277% (inactive)
8,COc1cccc2cc(-c3nc(Cl)c4c5c(sc4n3)CC(C)CC5)c(=O)oc12 (centres undefined),8.91% (inactive)
9,Cc1ccsc1C1C(C#N)=C(N)OC2=C1C(=O)CC(C)C2 (centres undefined),1.57% (inactive)
10,CN(Cc1ccccc1)C(=O)c1cc2c(=O)n(C)c3ccccc3c2s1,-16.8% (inactive)
11,CCOc1ccc(/C=C/C(=O)OCC(=O)c2ccccc2OC)cc1OC,3.52% (inactive)
12,NC(=O)c1ncn([C@@H]2O[C@H](CN=C3NS(=O)(=O)c4ccccc43)[C@@H](O)[C@H]2O)n1,40.4% (active)
13,CCOc1ccc(OCC)c(Nc2nc3ccccc3n3nnnc23)c1,5.21% (inactive)
14,CCc1ccc(S(=O)(=O)n2ccnc2)cc1,8.12% (inactive)
15,Cc1ccc(CNC(=O)c2ccccc2CCc2ccccc2)cc1,31.4% (active)
16,C[C@H](NC(=O)c1nc[nH]c1C(=O)NCC(=O)OC(C)(C)C)C(=O)OCc1ccccc1,48.3% (active)
17,COc1ccc(-c2nc3cc(C)ccn3c2NC2CCCCC2)cc1SC1CCCCC1,18.2% (inactive)

row,Structure (SMILES),max activation
1,Cc1ccc(CNC(=O)C2CCCN2C(=O)NCc2ccccc2)cc1 (centres undefined),4.63% (inactive)
2,Cc1c(O)cc2c(c1C)O[C@](C)(CCC[C@H](C)CCC[C@H](C)CCCC(C)C)CC2,13.3% (inactive)
3,COc1cc(C(=O)NCC(=O)N2CC=C(c3ccccc3)CC2)cc(OC)c1OC,-3.75% (inactive)
4,COc1ccc(-c2noc(CSc3nnc(-c4ccccc4)n3-c3ccc(F)cc3)n2)c(OC)c1,-1.45% (inactive)
5,Oc1ccccc1N1CCN(c2ncnc3sc(-c4ccccc4)cc23)CC1,31.1% (active)
6,O=C(CCc1cn(Cc2ccc(F)cc2)c2ccccc12)NC1CCCCC1,-6.69% (inactive)
7,CC(=O)OC[C@H]1O[C@@H](O[C@H]2[C@H](O)[C@@H](OC(=O)c3ccccc3C(=O)O)[C@H](O)O[C@@H]2COC(C)=O)[C@H](O)[C@@H](OC(=O)c2ccccc2C(=O)O)[C@@H]1O,2.74% (inactive)
8,COC(=O)c1c(-c2ccsc2)oc2ccc(-c3cc(OC)c(OC)c(OC)c3)cc12,45.2% (active)
9,CCOc1ccc(CNC(=O)C2CCN(c3nnc(-n4cccc4CNc4ccc(C)cc4)s3)CC2)cc1OC,1.82% (inactive)
10,S=c1[nH]nc(-c2cccs2)n1/N=C/c1cn(-c2ccccc2)nc1-c1ccc(Cl)cc1,44.2% (active)
11,O=C(Nc1ccc(O)cc1)c1ccccc1O,-0.0653% (inactive)
12,COc1ccc(-c2nc3cnccn3c2NC(C)(C)CC(C)(C)C)cc1O,4.14% (inactive)
13,C=CCc1ccc(OCC(O)CN2CCN(Cc3ccccc3)CC2)c(OC)c1 (centres undefined),-9.27% (inactive)
14,Cc1ccccc1CSc1nc2c([nH]c3ccccc32)c(=O)n1C,-3.75% (inactive)
15,COc1ccc(CCn2ccc(O)c(Cc3ccc(Cl)cc3Cl)c2=O)cc1OC,-10.8% (inactive)
16,CO[C@H]1C=CO[C@@]2(C)Oc3c(C)c(O)c4c(O)c(c(/C=N/N5CCN(C)CC5)c(O)c4c3C2=O)NC(=O)/C(C)=C\C=C[C@H](C)[C@H](O)[C@@H](C)[C@@H](O)[C@@H](C)[C@H](OC(C)=O)[C@@H]1C,-16.3% (inactive)
17,COc1ccccc1N1CCN(c2ncnc3onc(-c4ccc(F)cc4)c23)CC1,-8.86% (inactive)
